A selection: hits, their analogues and other compounds. The true share with any hit is near 1.2%.
CIT2 TOR yeast: modulators of TOR pathway CIT2-GFP in S. cerevisiae. 0.065% of 320,000 active. GFP response vs DMSO, % at 10 µM. AID 2029. S. cerevisiae CIT2-GFP strain, flow cytometry, 3 h; 100 means same as DMSO wells;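 active = GFP response relative to DMSO above a set limit, near the screen mean plus 3 SD, cut at about 150% in these data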;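 note: ratio of well median GFP fluorescence to mean of DMSO wells on the plate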
LAP4-GFP MLPCN: alters LAP4-GFP fluorescence in TOR pathway yeast screen | GFP response vs DMSO, % at 10 µM | S. cerevisiae LAP4-GFP multiplex, flow cytometry GFP, 3 h; median GFP as percent of DMSO wells | 0.34% of 320,000 active | AID 2023;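 active = GFP response vs DMSO above a set limit, about the screen mean plus 3 SD, cut at about 150% in these data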
MEP2 TOR yeast: modulators of TOR pathway MEP2-GFP in S. cerevisiae. S. cerevisiae MEP2-GFP strain, flow cytometry GFP, 3 h; 100% = DMSO control level. GFP response vs DMSO, % at 10 µM. 0.51% of 330,000 active. AID 2016;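 active = GFP response versus DMSO above a set limit, roughly screen mean plus 3 SD, cut at about 180% in these data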;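 note: median GFP fluorescence of the barcode-gated MEP2-GFP cells per well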
AGP1-GFP MLPCN: alters AGP1-GFP fluorescence in TOR pathway yeast screen; GFP response vs DMSO, % at 10 µM; AID 2066; S. cerevisiae AGP1-GFP multiplex flow cytometry, 3 h; GFP as percent of DMSO wells; 0.02% of 320,000 active;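 active = GFP response relative to DMSO above a set limit, near screen average plus 3 SD, cut at about 150% in these data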;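 note: median GFP channel fluorescence of the gated AGP1 strain per well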
DSG3 Ab inh: inhibitors of pemphigus antibody binding to human desmoglein-3. DSG3-coupled beads, scFv-anti-DSG3-GFP binding, flow cytometry; hits give low values. binding (percent of control), % at 10 µM. 0.48% of 310,000 active. AID 588358;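 active = binding more than 3 SD below its plate's average and above zero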;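 note: hits lower antibody fragment binding to DSG3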
Target sequence (P32926 whole entry, looked up, the tested form may be a part): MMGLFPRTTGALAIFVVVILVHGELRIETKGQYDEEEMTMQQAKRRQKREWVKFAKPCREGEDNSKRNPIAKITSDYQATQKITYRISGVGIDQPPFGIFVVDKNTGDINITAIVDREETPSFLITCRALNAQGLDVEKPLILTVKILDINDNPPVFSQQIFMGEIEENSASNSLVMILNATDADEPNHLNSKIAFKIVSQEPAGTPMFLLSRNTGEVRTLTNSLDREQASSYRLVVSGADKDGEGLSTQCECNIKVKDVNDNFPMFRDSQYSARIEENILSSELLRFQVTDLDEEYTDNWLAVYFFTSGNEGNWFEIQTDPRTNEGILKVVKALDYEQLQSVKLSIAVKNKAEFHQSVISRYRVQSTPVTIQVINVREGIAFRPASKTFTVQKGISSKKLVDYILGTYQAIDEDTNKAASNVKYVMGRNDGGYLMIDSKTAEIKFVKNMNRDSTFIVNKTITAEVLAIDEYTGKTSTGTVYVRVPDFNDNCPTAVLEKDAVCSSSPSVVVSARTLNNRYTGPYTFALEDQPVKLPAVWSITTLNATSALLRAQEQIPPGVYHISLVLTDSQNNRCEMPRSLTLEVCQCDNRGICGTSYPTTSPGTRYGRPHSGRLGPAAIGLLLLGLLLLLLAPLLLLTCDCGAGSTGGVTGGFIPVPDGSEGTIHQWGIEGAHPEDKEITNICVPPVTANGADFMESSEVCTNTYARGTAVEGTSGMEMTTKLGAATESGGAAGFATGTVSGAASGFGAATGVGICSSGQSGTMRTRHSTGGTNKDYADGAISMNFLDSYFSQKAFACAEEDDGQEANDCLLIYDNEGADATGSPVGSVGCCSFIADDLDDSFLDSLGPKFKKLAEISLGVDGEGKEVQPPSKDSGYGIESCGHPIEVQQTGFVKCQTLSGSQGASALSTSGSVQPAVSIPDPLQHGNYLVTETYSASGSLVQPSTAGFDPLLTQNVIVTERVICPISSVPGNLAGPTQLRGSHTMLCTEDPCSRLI
RPL19A-GFP yeast: alters RPL19A-GFP fluorescence in TOR pathway yeast screen; percent response vs DMSO, % at 10 µM; 0.3% of 330,000 active; S. cerevisiae RPL19A-GFP strain, flow cytometry, 3 h; hits give low values;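 active = percent response vs DMSO below 50%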;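 note: median channel GFP fluorescence of the barcoded RPL19A-GFP strain; ratio of sample median GFP to plate DMSO average so 100% = DMSO; lower means less RPL19A-GFP as with rapamycin TOR inhibition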
LAP4-GFP pick2: yeast LAP4-GFP modulation, second cherry pick. shares compounds with LAP4-GFP MLPCN. S. cerevisiae LAP4-GFP strain, flow cytometry GFP, 3 h. GFP response vs DMSO, % at 10 µM. 20% of 590 active. AID 2621;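 active = GFP signal as percent of the solvent control above about 150%, meaning raised reporter expression, limit read from the data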;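 note: ratio of well median GFP fluorescence to plate DMSO mean so 100% = DMSO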
MEP2 cherry2: yeast MEP2-GFP modulation, second cherry pick | 10% of 590 active | shares compounds with LAP4-GFP MLPCN | AID 2622 | GFP response vs DMSO, % at 10 µM | S. cerevisiae MEP2-GFP strain, flow cytometry GFP, 3 h;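 active = GFP signal above 150% of the solvent control wells, that is a rise of more than half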;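 note: median channel GFP fluorescence of all gated yeast cells per well; ratio of median GFP to plate DMSO average so 100% = DMSO level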
RPL19A-GFP pick2: yeast RPL19A-GFP TOR reporter modulation, second cherry pick; shares compounds with LAP4-GFP MLPCN; 3% of 590 active; GFP response vs DMSO, % at 10 µM; S. cerevisiae RPL19A-GFP strain, flow cytometry GFP, 3 h; hits give low values; 100% means same as DMSO wells;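 active = under 65% GFP response relative to DMSO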;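 note: median GFP channel fluorescence per well over the all cells gate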
CIT2 GFP CP2: reconfirmed modulator of CIT2-GFP TOR reporter in yeast. S. cerevisiae CIT2-GFP strain, flow cytometry GFP, 3 h; DMSO control wells read 100%. GFP response vs DMSO, % at 10 µM. shares compounds with LAP4-GFP MLPCN. 8% of 590 active;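 active = GFP response vs DMSO above about 150%, limit read from the data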;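 note: median green fluorescence per well over all gated yeast cells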
AGP1-GFP pick2: yeast AGP1-GFP TOR reporter modulation, second cherry pick; shares compounds with LAP4-GFP MLPCN; S. cerevisiae AGP1-GFP strain, flow cytometry GFP, 3 h; percent response vs DMSO, % at 10 µM; 590 tested, under 10 active; AID 2643;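 active = over 150 percent of DMSO response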;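 note: median GFP channel fluorescence over all cells without mother daughter split; sample median GFP divided by mean DMSO control so 100% equals DMSO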
s288c autofluor: counter-screen for compound autofluorescence in yeast s288c cells; shares compounds with LAP4-GFP MLPCN; S. cerevisiae s288c, 520 nm autofluorescence, flow cytometry, 3 h; hits give high values; zero means same as solvent-only cells; fluorescence change (kMESF span) at 33 µM; 610 tested, under 10 active; AID 2757;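 active = fluorescence span over the dose series, or activity score, above about 33, limit read from the data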
s288c autofl DR: counter-screen for autofluorescence of TOR hits in yeast s288c; 110 tested, under 10 active; shares compounds with LAP4-GFP MLPCN; fluorescence change (span) at 33 µM; S. cerevisiae s288c parental, compound autofluorescence, flow cytometry, 3 h;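 active = fluorescence change span, or the activity score built from it, above 25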
TORC1 bypass: stops wildtype yeast growth while TORC1 bypass cells still grow. shares compounds with LAP4-GFP MLPCN. S. cerevisiae BY4741 spot growth rating, 48-72 h; hits give low values. growth rating (0-3) at 30 µM. 120 tested, under 10 active;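 active = growth rating at most 1 for wild type yeast while the TORC1 bypass strain still grows fully, rated 3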
Starred values were filed as active, the others as inactive; x = no result given.

SMILES | CIT2 TOR yeast | LAP4-GFP MLPCN | MEP2 TOR yeast | AGP1-GFP MLPCN | DSG3 Ab inh | RPL19A-GFP yeast | LAP4-GFP pick2 | MEP2 cherry2 | RPL19A-GFP pick2 | CIT2 GFP CP2 | AGP1-GFP pick2 | others
COc1ccc(-c2ncncc2-c2csc(C)n2)c(O)c1OC | 89 | 99 | 99 | 91 | 102 | 98 | x | x | x | x | x
COc1ccc(S(=O)(=O)N2CCCCCC2)cc1NC(=O)CCNC(=O)c1ccc(Cl)cc1 | x | x | x | x | 98 | x | x | x | x | x | x
CCOC(=O)c1c(C)nc2sc(C(N)=O)c(N)c2c1-c1ccccc1 | 90 | 102 | 100 | 92 | 105 | 99 | x | x | x | x | x
On1ccccc1=S | 100 | 260* | 111 | 99 | 94 | 97 | 181* | 118 | 95 | 139 | 95 | s288c autofluor=0.1
C#CCOCCOCCOCCNc1nc(N2CCN(C(=O)Cn3cc(CC(C)O)nn3)CC2)nc(N2CCN(C(=O)[C@H](CCCCN)n3cc(CC(C)O)nn3)CC2)n1 (some centres not stated) | x | x | x | x | 105 | x | x | x | x | x | x
C/C(=N\NC(=O)c1cccc(S(=O)(=O)N2CCCC2)c1)c1ccc(F)cc1 | 99 | 95 | 100 | 97 | 107 | 95 | x | x | x | x | x
CC1=NN(c2ccccc2)C(=O)/C1=C\c1c(C)[nH]n(-c2ccccc2)c1=O | 98 | 92 | 99 | 97 | x | 96 | 103 | 103 | 100 | 103 | 99
Cn1c(SCC(=O)O)nnc1-c1cccc(NC(=O)c2cccc3ccccc23)c1 | 100 | 104 | 108 | 88 | 96 | 102 | x | x | x | x | x
O=C(O)c1ccn2c(C(=O)c3ccccc3)c(-c3ccccc3)cc2c1 | 94 | 156* | 90 | 97 | x | 99 | x | x | x | x | x | s288c autofluor=0.51
Cc1cccc(C)c1N1CCN(S(=O)(=O)N(C)C)CC1 | x | 107 | 102 | 97 | 99 | 92 | x | x | x | x | x
CCOc1cc(/C=C2\C(=O)ON=C2c2ccccc2)ccc1OC | 101 | 118 | 93 | 78 | 99 | 101 | x | x | x | x | x
Cc1ccc(-n2ncc(C#N)c2/N=C/N2CCOCC2)cc1 | x | 97 | 103 | 100 | 95 | 101 | x | x | x | x | x
CC(C)Oc1ccc(C(=O)/C=C2/C(=O)Nc3ccccc32)cc1 | 87 | 161* | 90 | 102 | 95 | 89 | x | x | x | x | x | s288c autofluor=0.61
Cc1ccc(S(=O)(=O)CCc2nnc(NC(=O)C3CCCCC3)s2)cc1 | 101 | 96 | 95 | 103 | 103 | 94 | x | x | x | x | x
O=[N+]([O-])c1cc(F)c2cccnc2c1O | 103 | 185* | 114 | 115 | 103 | 93 | x | x | x | x | x | s288c autofluor=0.72
CCN1CCN(C(CNS(=O)(=O)c2ccc(F)cc2)c2cccnc2)CC1 (configuration not stated) | 154* | 96 | 108 | 104 | 99 | 99 | 97 | 98 | 98 | 108 | 100
CCC1(c2ccccc2)ON(c2c(Br)cccc2Br)C1=O (configuration not stated) | 82 | 131 | 86 | 60 | 101 | 80 | 124 | 118 | 100 | 113 | 94 | s288c autofluor=0.5
O=c1oc(/C=C/c2ccc([N+](=O)[O-])s2)nc2ccccc12 | 161* | 154* | 185* | 103 | 113 | 116 | x | x | x | x | x | s288c autofluor=13
Cc1c(OCC(F)(F)F)ccnc1CS(=O)c1nc2ccccc2[nH]1 (configuration not stated) | 79 | 158* | 94 | 85 | 112 | 101 | 122 | 106 | 99 | 105 | 101
CC[C@@]1(c2ccccc2OC)ON(c2ccccc2C(F)(F)F)C1=O | 88 | 116 | 80 | 73 | 95 | 93 | 147 | 112 | 101 | 107 | 104 | s288c autofluor=0.6
O=C1Nc2ccc(Br)cc2/C1=C/C(=O)c1ccc2c(c1)OCO2 | 92 | 131 | 86 | 99 | 108 | 94 | x | x | x | x | x | s288c autofluor=-0.4
CCCCN(CCCNC(=O)c1ccc2c(c1)NC(=O)CN2C)c1ccccc1 | x | x | x | x | 99 | x | x | x | x | x | x
Cc1c(NC(=O)CN2CC(C)OC(C)C2)c(=O)n(-c2ccccc2)n1C (configuration not stated) | 100 | 98 | 100 | 95 | 96 | 97 | x | x | x | x | x
COc1cccc2cc(-c3nc4ccccc4o3)c(=O)oc12 | 85 | 114 | 103 | 67 | 82 | 56 | 105 | 102 | 60* | 98 | 65 | s288c autofluor=0.71
CCOC(=O)C1CCN(c2cc(=O)n(C3CCCCC3)c(=O)[nH]2)CC1 | 100 | 90 | 169 | 68 | 101 | 98 | x | x | x | x | x
COc1ccccc1C(=O)N/C(=C\c1cn(S(=O)(=O)N(C)C)c2ccccc12)C(=O)N1CCCC1 | 99 | 92 | 100 | 102 | 100 | 98 | x | x | x | x | x
Cc1nn(C2CCS(=O)(=O)C2)c(C)c1CN(C)C(=O)c1cccc(Cl)c1 (configuration not stated) | 96 | 96 | 95 | 96 | 90 | 95 | x | x | x | x | x
CCOC(=O)C1(CC2CCCCO2)CCN(C(=O)Nc2ccc(C)c(C)c2)CC1 (configuration not stated) | 105 | 98 | 99 | 102 | 104 | 98 | x | x | x | x | x
CCCCOc1ccc(C(=O)NNC(=S)NC(=O)CC)cc1 | 77 | 299* | 117 | 95 | 100 | 89 | 331* | 155* | 105 | 167* | 108 | s288c autofluor=1.4

From PubChem
